BAZ2B block = qHTS Assay for Inhibitors of BAZ2B; Bromodomain adjacent to zinc finger domain protein 2B (Homo sapiens), Q9UIF8; AlphaScreen BAZ2B-H3K14Ac peptide displacement; AID 504333, 2011; Potency, µM (titrated, usually from 114 µM), usual class: inhibitors; actives 4.4% (n = 360,000); note: nearly all actives have a fitted effect of over 60% in size
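Complex of BAZ2B and biotin-H3K14Ac (50 nM apiece) forms over 30 min at RT, then faces library compounds up to 110 uM for another 30 min; AlphaScreen beads added, 20 min dark incubation, luminescence read.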
HP1b binding inh = HTS for Inhibitors of HP1-beta Chromodomain Interactions with Methylated Histone Tails; Chromobox protein homolog 1 (Homo sapiens), P83916; AlphaScreen HP1-beta / biotin-H3K9me3 peptide binding; Potency, µM (series often up to 114 µM), hits mostly inhibitors; actives 0.56% (n = 390,000); note: nearly all actives have a fitted effect of over 70% in size
Target sequence (P83916 whole entry, looked up): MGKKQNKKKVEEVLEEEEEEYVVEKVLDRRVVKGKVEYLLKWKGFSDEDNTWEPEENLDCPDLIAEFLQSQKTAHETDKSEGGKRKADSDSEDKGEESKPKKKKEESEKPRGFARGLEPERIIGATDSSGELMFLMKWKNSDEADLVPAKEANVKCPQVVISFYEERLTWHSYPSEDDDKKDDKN
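Compound inhibition of the preformed complex between 50 nM HP1-beta and 50 nM biotinylated H3K9me3 peptide was read by AlphaScreen. Buffer was PBS pH 7.4 with 0.01% Tween-20. Incubations ran 30 min at room temperature, with 10 ug/mL donor/acceptor beads.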
Sfp PPTase inh = qHTS Assay for Inhibitors of Bacillus subtilis Sfp phosphopantetheinyl transferase (PPTase); 4'-phosphopantetheinyl transferase ffp (Bacillus subtilis), Q9F4F7; Biochemical Sfp PPTase activity, qHTS; Potency, µM, hits mostly inhibitors; actives 3.5% (n = 310,000);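 note: the enzyme is Sfp with the accession as filed and its product quenches rhodamine fluorescence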
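Compounds were incubated with enzyme (final 15 nM) for 15 min at room temperature before substrate addition started the reaction. Fluorescence at 525 nm excitation, 598 nm emission was recorded immediately and after 30 minutes.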
JMJD2A Tudor = qHTS Assay for Inhibitors of JMJD2A-Tudor Domain; Lysine-specific demethylase 4A (Homo sapiens), O75164; AlphaScreen JMJD2A-Tudor / H3K4me3 peptide binding; Potency, µM (top dose mostly 114 µM), usual class: inhibitors; actives 4.4% (n = 390,000); note: nearly all actives have a fitted effect of over 50% in size
G9a block = qHTS Assay for Inhibitors of Histone Lysine Methyltransferase G9a; AID 504332, 2011; Histone-lysine N-methyltransferase EHMT2 (Homo sapiens), Q96KQ7; Potency, µM (highest dose often 102 µM), usual class: inhibitors; G9a H3K9 monomethylation, AlphaScreen, 2 h; actives 8.8% (n = 350,000); note: nearly all actives have a fitted effect of over 75% in size
Target sequence (Q96KQ7 913-1193 limits assumed): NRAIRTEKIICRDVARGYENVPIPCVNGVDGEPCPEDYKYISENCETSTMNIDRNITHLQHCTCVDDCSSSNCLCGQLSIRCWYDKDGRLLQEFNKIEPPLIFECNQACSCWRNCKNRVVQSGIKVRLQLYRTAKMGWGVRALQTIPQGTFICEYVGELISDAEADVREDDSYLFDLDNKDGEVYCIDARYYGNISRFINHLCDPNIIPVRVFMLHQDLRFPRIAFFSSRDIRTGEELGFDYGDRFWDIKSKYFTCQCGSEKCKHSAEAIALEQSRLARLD
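Signal arises when biotinylated H3K9 peptide, once monomethylated, bridges streptavidin donor and antibody-captured acceptor beads. Enzyme at 20 nM was preincubated 15 min with test compounds; peptide 500 nM and SAM 20 uM then reacted for 2 h.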
TDP1 block = qHTS Assay for Inhibitors of Tyrosyl-DNA Phosphodiesterase (TDP1) | Tyrosyl-DNA phosphodiesterase 1 (Homo sapiens), Q9NUW8 | recombinant TDP1, AlphaScreen DNA substrate cleavage | Potency, µM (series often up to 130 µM), usual class: inhibitors | actives 0.28% (n = 350,000); note: nearly all actives have a fitted effect of over 40% in size
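Here, a 5' biotin and 3' phosphotyrosine-FITC DNA oligonucleotide reports Tdp1 activity: intact substrate bridges AlphaScreen beads, while cleavage leaves a 3' phosphate and drops signal. All incubations at room temperature.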
Hits are given with their value; - = inactive; ? = inconclusive; . = no result shown; [ ] = remark or other dose. The list is not random: actives were taken first. Their share in the collection is about 12%. Calls come from the whole dose curve; as a rule, active = well fitted curve in the direction sought with a large enough effect; inconclusive = small, poorly fitted or top-dose-only effect, or another doubt; inactive = no such curve, though single readings can be large; an effect the other way counts as inactive or inconclusive.

SMILES	BAZ2B block	HP1b binding inh	Sfp PPTase inh	JMJD2A Tudor	G9a block	TDP1 block
O=C(NCCOc1ccccc1F)c1cccc(S(=O)(=O)N2CCN(c3ccccc3)CC2)c1	-	-	.	-	40µM	-
Cc1nc(NC(=O)c2ccc(OCC(C)C)cc2)sc1Cc1ccc2c(c1)OCO2	?	-	-	?	-	-
O=C1CC(c2cccs2)Sc2nc3ccccc3n21 (centres undefined)	-	-	-	-	?	-
COCCn1c(-c2ccco2)csc1=Nc1cccnc1	?	-	20µM	89µM	?	-
CCOC(=O)C1CCN(Cc2ccc(OC)c(OCc3ccccc3)c2)CC1	56µM	-	-	-	28µM	.
CCn1cc(C(=O)OCC(=O)c2cc(C)n(-c3ccccc3)c2C)c(=O)c2ccc(C)nc21	?	-	?	-	-	-
C/C=C/c1cc(CN2CCN(c3ccccc3)CC2)c(O)c(OC)c1	.	-	-	?	?	-
C=CCNc1nc(C(=O)OCC(=O)c2ccc(OC)cc2OC)cs1	-	-	.	-	-	-
Cc1cc(C(=O)CSc2nc3ccccc3[nH]2)c(C)n1Cc1ccco1	?	-	-	?	14µM	-
Nc1ccccc1Nc1cc(-c2ccccc2)nn1-c1cccc(Cl)c1	11µM	45µM	-	20µM	?	-
Cc1cccc(-c2nnc(-c3ccc4ccccc4c3)o2)c1	.	-	.	-	.	.
COc1cccc(Nc2nnc(SCC(=O)N3CCOCC3)s2)c1	-	-	-	-	-	-
O=C1CSC(=NC2CCCCC2)N1	-	-	-	-	-[12.7 µM]	-
Cn1cnnc1SCc1ccccc1	-	-	-	-	1.26µM	-
Cc1ccccc1N/N=C/c1c(C)nc2ccccn12	?	-	-	?	35µM	.
FC(F)(F)c1cccc(NC(=S)NNC(=S)Nc2cccc(C(F)(F)F)c2)c1	?	.	25µM	.	35µM	-
O=C(NCCCNCCCNC(=O)c1ccccn1)c1ccccn1	-	-	-	-	-[2.33 µM]	-
COc1ccc(CN2C(=O)CN=C2Nc2cccc(C)c2C)cc1	?	-	-	-	56µM	-
O=[S+]([O-])(c1ccc2c(c1)OCCO2)N1CCN([S+](=O)([O-])c2ccc(F)cc2Br)CC1	.	.	.	-	.	.
O=C(Nc1ccc(Cl)c([N+](=O)[O-])c1)C(Sc1ccccc1)c1ccccc1 (centres undefined)	-	-	-	-	?	-
CN1CCCC1CCNc1ncnc2ccc(-c3ccc4c(c3)OCO4)cc12 (centres undefined)	.	.	.	-	.	.
COC(=O)[C@@H](NC(=O)N1CCc2nc(-c3ccccc3)c3c(c2C1)CO[C@@H](C)C3)C(C)C	.	.	-	.	.	-[12.3 µM]
CC(=O)c1sc(NC(=O)C2CC(=O)N(Cc3ccccc3)C2)nc1-c1ccccc1 (centres undefined)	-	-	.	-	56µM	-
COc1cc(Cl)c(C)cc1NC(=O)c1ccccc1NC(=O)CN1CCOCC1	-	-	-	-	-	.
CSC1=NC2(CCN(C(=O)NC3CCCCC3)CC2)N=C1c1ccc(C)c(C)c1	-	-	.	-	-	-
SMILES	BAZ2B block	HP1b binding inh	Sfp PPTase inh	JMJD2A Tudor	G9a block	TDP1 block
CC(NC(=O)c1ccco1)C1COc2ccccc2O1 (centres undefined)	50.1µM	-	-	56.2µM	25.1µM	-
CCOc1ccc(C=C2SC(=O)N(CCN)C2=O)cc1	.	.	-	.	.	-
Cc1ccc(NCN2C(=O)C3C4C=CC(C4)C3C2=O)cc1 (centres undefined)	-	-	-	18µM	-	-
CCOc1cc(C(=O)OCc2cc(=O)n3c(C)csc3n2)ccc1OC	.	-	.	-	.	-
CCOc1ccc(C2C(C#N)=C(N)SC(N)=C2C#N)c(OCC)c1	-	-	15.8µM	?	14.1µM	-
CC(C)(C)c1ccc(C2=CC(c3ccccc3)n3ncnc3N2)cc1 (centres undefined)	.	-	.	-	.	.
CCn1c(SCC(=O)Nc2ccc3c(c2)c2ccccc2n3CC)nnc1-c1ccco1	-	16µM	-	28µM	-[12.7 µM]	-
CN(C)S(=O)(=O)c1cccc(-c2nnc(SCC(=O)NCCCCCC(=O)O)n2-c2ccc(F)cc2)c1	-	-	-	?	15.8µM	.
CCCCNC(=O)Nc1ccccc1CC	-	-	-	-	-	-
CCC(C)Nc1c([N+](=O)[O-])cc(C)cc1[N+](=O)[O-] (centres undefined)	32µM	?	-	20µM	40µM	-
O=C(COC(=O)Cc1ccc(F)cc1)NCc1ccco1	50µM	-	-	-	?	.
N#Cc1c2nc3ccccc3nc2n2cc(NC(=O)c3ccc(F)cc3)ccc12	?	-	?	18µM	3.2µM	-
O=C(/C=C/c1ccc(O)c(O)c1)O[C@@H]1C[C@@](O)(C(=O)O)C[C@H](O)[C@@H]1O	.	.	50.1µM	.	.	-
O=C(CSc1ccc2ccccc2c1)Nc1ncccn1	-	-	-	-	44.7µM	-
CCn1c(SCC(=O)NC(C)(C)C)nnc1-c1ccccn1	?	-	-	-	56µM	-
CCOC(=O)CSc1nnc(Cc2ccc(OC)cc2)n1-c1ccccc1	-	-	-	45µM	7.9µM	-
COc1ccc(N(Cc2ccccc2)S(=O)(=O)c2ccc(C)cc2)cc1	-	-	-	-[11.4 µM]	-	-
Cc1ccc(NC(=O)CCCn2nc(C)c3sc4ccccc4c3c2=O)c(Cl)c1	-	-	.	-	?	-
CC(C)C[C@@H](CNCC(=O)[C@H](Cc1ccccc1)NC(=O)c1[nH]cnc1C(=O)N[C@@H](C)CN)NC(=O)c1nc[nH]c1C(=O)N[C@@H](C)C(=O)O	.	-	.	79µM	.	.
O=c1[nH]c2ccccc2nc1C(Cl)c1ccccc1 (centres undefined)	56µM	.	-	.	?	-
Cc1ccccc1OCCNc1cc(N2CCNCC2)ccc1[N+](=O)[O-]	?	.	-	.	32µM	-
CC(=O)NC(=S)NNC(=O)COc1ccc([N+](=O)[O-])cc1	-	-	-	-[11.4 µM]	8.9µM	-
CCOc1ccc(Cl)cc1C(c1c(C)[nH][nH]c1=O)c1c(C)[nH][nH]c1=O	-	-	-	-	-	-
CCN(CC)c1ccc(CNc2ccc3c(c2)ncn3CC)cc1	15.8µM	35.5µM	-	20µM	22.4µM	.
O=C(CSc1nnc(-c2ccccc2)n1Cc1ccco1)NCc1ccc2c(c1)OCO2	-	-	?	-	44.7µM	-
Cc1cc(C)c(Nc2nc3ccccc3n3c(C)nnc23)c(C)c1	-	-	.	-	-	-
